# Experimental data: the supplement of paper PMC10849652
# The full data set covers some 7,900 targets. This sample favours those with a hit. About 0.6% of all pairs of compound and target were hits. A number with no mark means an inactive call.
# How the values were obtained:
# Assay in all cases: log2 fold change, soluble protein after heating vs DMSO (PISA); higher = thermal stabilisation; K562 cells, 10 uM, 30 min; active = over 0.2 and 3.5 SD of the protein, either way, in both replicates (recomputed)
# [1] = compound: NC(=O)Nc1cc(-c2cccc(F)c2)sc1C(=O)N[C@H]1CCCNC1
# In short: (§1)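 Values are thermal stability changes relative to control samples and are taken from duplicates. They are stated as log2 fold changes. Before quantification by TMTpro 16plex LC-MS/MS with equalised channel sums, K562 cells at 2×10^6 cells/mL were treated with 10 μM compound for 30 min, heated in aliquots for 3 min across 48°C-58°C, pooled, extracted in PBS with 0.5% NP-40 at 4°C, and centrifuged at 21,000xg for 90 min to give the soluble supernatant.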
# [2] = compound: NC(=O)c1cnc(N[C@@H]2CCCC[C@@H]2N)nc1Nc1cccc(-n2nccn2)c1
# In short: as §1
# [3] = compound: NC1(c2ccc(-c3nc4ccn5c(=O)[nH]nc5c4cc3-c3ccccc3)cc2)CCC1
# In short: as §1
# [4] = compound: NCC(=O)Nc1ccc(-n2nc(C(F)(F)F)cc2-c2ccc3c(ccc4ccccc43)c2)cc1
# In short: as §1
# entinostat = compound: Nc1ccccc1NC(=O)c1ccc(CNC(=O)OCc2cccnc2)cc1 [entinostat]
# In short: as §1
# vorinostat = compound: O=C(CCCCCCC(=O)Nc1ccccc1)NO [vorinostat]
# In short: as §1
# citarinostat = compound: O=C(CCCCCCNC(=O)c1cnc(N(c2ccccc2)c2ccccc2Cl)nc1)NO [citarinostat]
# In short: as §1
# silmitasertib = compound: O=C(O)c1ccc2c(c1)nc(Nc1cccc(Cl)c1)c1ccncc12 [silmitasertib]
# In short: as §1
# [5] = compound: O=C1NC(=O)C(c2cnc3ccccn23)=C1c1cn2c3c(cc(F)cc13)CN(C(=O)N1CCCCC1)CC2
# In short: as §1
# [6] = compound: c1cc(OCCN2CCCCC2)cc(-c2n[nH]c3ccc(-c4nnc[nH]4)cc23)c1
# In short: as §1
# Sequence of UniProt Q14624 (Q14624 whole entry, looked up): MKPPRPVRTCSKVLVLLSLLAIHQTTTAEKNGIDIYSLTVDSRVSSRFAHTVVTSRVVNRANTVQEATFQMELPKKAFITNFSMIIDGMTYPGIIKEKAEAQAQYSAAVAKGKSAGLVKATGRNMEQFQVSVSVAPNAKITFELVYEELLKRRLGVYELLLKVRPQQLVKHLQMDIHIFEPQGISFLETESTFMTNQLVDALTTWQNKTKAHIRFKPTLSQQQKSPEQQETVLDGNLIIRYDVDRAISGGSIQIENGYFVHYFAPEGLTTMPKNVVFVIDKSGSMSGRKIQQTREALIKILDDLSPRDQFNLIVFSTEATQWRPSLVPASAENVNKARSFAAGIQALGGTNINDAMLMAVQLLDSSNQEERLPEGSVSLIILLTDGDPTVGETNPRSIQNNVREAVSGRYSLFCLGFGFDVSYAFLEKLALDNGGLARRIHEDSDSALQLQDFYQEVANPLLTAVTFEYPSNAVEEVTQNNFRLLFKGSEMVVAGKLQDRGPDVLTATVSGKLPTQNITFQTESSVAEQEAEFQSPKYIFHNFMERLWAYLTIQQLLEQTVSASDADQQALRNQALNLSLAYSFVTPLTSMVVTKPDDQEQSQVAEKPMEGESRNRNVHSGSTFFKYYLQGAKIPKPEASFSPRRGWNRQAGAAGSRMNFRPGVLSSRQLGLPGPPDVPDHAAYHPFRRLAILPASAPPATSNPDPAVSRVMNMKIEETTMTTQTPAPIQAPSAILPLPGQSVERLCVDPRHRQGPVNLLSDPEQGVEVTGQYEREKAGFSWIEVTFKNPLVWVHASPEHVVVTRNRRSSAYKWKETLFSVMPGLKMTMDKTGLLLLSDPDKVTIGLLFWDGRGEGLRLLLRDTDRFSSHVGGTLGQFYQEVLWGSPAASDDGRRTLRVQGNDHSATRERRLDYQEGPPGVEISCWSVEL
# Sequence of UniProt Q9UPY8 (Q9UPY8 whole entry, looked up): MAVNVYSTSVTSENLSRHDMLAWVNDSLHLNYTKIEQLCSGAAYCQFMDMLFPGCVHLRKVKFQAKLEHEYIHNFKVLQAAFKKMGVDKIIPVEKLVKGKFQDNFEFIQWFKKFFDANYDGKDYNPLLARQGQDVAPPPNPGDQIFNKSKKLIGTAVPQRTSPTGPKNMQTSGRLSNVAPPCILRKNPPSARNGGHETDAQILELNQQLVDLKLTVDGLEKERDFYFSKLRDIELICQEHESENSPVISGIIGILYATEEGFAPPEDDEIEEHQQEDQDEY
# Sequence of UniProt Q03252 (Q03252 whole entry, looked up): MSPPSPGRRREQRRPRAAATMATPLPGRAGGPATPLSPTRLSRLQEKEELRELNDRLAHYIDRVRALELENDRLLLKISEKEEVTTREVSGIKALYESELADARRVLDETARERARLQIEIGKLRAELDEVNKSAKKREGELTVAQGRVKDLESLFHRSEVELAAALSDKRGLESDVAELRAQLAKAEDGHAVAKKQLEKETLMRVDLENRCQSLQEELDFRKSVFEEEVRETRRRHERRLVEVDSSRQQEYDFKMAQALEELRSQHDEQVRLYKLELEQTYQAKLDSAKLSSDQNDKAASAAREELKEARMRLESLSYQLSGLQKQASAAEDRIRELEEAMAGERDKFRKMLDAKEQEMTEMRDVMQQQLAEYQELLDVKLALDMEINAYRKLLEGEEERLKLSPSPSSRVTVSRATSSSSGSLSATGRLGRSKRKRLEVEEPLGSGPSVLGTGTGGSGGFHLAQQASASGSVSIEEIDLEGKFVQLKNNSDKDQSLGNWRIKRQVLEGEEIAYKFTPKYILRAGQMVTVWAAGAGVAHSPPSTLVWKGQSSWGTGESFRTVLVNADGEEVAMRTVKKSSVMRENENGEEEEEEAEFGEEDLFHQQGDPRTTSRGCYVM
# Sequence of UniProt P32019 (P32019 whole entry, looked up): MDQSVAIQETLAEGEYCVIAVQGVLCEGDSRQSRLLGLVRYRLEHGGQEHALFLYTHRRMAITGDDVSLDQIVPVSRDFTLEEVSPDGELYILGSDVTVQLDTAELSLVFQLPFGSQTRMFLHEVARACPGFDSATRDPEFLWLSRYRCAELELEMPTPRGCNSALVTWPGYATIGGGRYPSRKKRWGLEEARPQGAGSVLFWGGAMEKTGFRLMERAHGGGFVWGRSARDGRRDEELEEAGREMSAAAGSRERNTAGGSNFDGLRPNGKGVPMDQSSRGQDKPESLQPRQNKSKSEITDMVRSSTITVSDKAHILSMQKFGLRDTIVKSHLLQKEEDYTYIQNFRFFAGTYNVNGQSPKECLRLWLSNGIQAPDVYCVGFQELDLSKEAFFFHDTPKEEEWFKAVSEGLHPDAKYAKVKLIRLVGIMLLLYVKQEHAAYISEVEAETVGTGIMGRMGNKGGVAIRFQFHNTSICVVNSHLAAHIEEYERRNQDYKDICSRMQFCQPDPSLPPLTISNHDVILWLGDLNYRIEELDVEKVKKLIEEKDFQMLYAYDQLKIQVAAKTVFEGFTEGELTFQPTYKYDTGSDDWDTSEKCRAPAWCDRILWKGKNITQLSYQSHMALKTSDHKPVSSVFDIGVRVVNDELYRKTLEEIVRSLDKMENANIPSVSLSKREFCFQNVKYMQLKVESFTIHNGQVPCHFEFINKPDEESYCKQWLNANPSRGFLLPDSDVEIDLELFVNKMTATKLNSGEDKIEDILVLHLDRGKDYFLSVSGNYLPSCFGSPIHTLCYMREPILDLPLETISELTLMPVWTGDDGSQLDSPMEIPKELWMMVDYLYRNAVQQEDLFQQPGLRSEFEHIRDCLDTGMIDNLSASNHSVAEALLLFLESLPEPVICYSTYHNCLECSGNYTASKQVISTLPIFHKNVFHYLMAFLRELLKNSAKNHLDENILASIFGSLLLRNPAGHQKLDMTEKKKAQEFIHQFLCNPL
# Sequence of UniProt Q8IWB1 (Q8IWB1 whole entry, looked up): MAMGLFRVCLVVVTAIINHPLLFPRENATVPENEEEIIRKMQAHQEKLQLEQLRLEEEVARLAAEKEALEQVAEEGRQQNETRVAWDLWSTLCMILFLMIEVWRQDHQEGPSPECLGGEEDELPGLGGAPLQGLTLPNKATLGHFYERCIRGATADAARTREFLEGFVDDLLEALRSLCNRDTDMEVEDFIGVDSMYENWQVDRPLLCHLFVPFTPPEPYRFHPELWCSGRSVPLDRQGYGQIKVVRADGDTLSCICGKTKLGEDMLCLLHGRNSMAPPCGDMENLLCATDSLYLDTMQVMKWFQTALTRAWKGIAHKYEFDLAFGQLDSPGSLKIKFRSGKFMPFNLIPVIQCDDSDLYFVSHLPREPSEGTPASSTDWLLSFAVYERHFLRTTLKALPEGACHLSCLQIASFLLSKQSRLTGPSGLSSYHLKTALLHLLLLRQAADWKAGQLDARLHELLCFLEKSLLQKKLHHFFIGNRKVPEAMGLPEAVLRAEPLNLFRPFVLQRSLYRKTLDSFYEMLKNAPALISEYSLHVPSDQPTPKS
# Sequence of UniProt O95140 (O95140 whole entry, looked up): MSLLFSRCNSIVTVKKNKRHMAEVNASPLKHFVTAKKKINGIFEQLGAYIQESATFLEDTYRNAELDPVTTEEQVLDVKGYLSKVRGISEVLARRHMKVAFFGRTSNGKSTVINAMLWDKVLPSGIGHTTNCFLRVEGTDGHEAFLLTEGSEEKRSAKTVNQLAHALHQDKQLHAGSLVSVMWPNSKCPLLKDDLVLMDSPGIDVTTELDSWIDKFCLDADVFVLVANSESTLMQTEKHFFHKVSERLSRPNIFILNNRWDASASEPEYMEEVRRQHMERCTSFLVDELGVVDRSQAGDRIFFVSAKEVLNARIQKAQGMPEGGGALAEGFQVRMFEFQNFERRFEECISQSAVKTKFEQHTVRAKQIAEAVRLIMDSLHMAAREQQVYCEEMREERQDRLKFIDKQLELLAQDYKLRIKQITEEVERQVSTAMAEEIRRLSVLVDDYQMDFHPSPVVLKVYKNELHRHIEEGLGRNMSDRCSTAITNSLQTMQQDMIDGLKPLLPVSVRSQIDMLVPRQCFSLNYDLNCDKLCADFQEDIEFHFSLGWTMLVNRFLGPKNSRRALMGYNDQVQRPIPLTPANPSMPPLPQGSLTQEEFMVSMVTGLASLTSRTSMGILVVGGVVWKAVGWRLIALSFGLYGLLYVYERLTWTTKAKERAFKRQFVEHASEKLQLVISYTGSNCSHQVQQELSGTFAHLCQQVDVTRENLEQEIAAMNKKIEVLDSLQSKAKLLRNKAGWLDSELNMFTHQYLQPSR
# Sequence of UniProt Q9NYL2 (Q9NYL2 whole entry, looked up): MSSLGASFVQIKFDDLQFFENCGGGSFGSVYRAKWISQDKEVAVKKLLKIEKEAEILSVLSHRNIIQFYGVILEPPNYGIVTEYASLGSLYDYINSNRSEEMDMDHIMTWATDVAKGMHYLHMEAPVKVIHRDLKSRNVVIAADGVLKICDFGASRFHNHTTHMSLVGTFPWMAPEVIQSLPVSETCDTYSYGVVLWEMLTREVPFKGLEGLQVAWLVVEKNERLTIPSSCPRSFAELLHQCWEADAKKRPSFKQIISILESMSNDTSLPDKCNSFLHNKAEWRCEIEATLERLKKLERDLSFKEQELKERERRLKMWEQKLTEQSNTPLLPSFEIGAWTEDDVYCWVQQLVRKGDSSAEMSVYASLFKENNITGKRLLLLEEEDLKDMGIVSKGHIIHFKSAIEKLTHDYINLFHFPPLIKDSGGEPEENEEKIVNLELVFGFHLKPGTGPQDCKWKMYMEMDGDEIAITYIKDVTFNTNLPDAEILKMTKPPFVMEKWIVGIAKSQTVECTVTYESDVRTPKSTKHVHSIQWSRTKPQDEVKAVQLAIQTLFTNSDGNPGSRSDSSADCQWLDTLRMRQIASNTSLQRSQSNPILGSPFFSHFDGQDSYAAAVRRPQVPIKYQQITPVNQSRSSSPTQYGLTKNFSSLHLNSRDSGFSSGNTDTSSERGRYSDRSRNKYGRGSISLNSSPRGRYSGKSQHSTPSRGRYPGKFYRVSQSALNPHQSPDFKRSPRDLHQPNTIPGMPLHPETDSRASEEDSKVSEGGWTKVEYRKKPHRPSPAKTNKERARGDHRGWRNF
Target,log2 fold change [1],log2 fold change [2],log2 fold change [3],log2 fold change [4],log2 fold change (entinostat),log2 fold change (vorinostat),log2 fold change (citarinostat),log2 fold change (silmitasertib),log2 fold change [5],log2 fold change [6]
ILF3 isoform 7 (UniProt Q12906),-0.056,0.055,0.17,0.107,-0.083,-0.052,-0.053,0.189,0.32,-0.105
IK (UniProt Q13123),-0.016,0.119,0.06,-0.08,0.008,0.026,-0.235,0.132,0.017,-0.078
MAPRE3 (UniProt Q9UPY8),-0.002,-0.053,-0.112,-0.052,0.066,0.002,0.049,0.004,-0.087,-0.04
MFN2 (UniProt O95140),-0.081,-0.088,-0.104,-0.168,0.014,-0.019,-0.021,-0.024,-0.019,-0.008
KIF11 (UniProt P52732),-0.096,-0.075,-0.001,-0.067,0.023,0.099,-0.006,0.147,0.182,-0.044
IRF2BPL (UniProt Q9H1B7),0.032,0.011,0.013,-0.004,-0.024,0.007,-0.001,0.027,-0.218 (active),-0.03
MAP3K7 (UniProt O43318),-0.162,0.033,-0.141,-0.086,0.035,0.033,0.063,0.004,0.091,-0.068
ITIH4 (UniProt Q14624),0.064,-0.041,-0.136,-0.054,0.048,0.343,0.054,0.083,-0.005,0.275
MIA2 (UniProt Q96PC5),0.03,-0.03,0.06,-0.032,-0.009,0.009,0.059,0.083,-0.045,-0.058
MEPCE (UniProt Q7L2J0),-0.085,-0.152,-0.127,-0.004,0.063,0.107,0.005,0.02,-0.019,0.026
JMJD6 isoform 3 (UniProt Q6NYC1),0.01,-0.057,-0.068,-0.019,0.039,0.048,0.064,0.081,-0.061,-0.014
IPO11 isoform 2 (UniProt Q9UI26),-0.004,-0.074,-0.113,-0.039,0.022,0.027,0.048,0.032,-0.027,0.005
ITPRIP (UniProt Q8IWB1),-0.041,-0.031,-0.373 (active),-0.021,-0.01,-0.08,-0.076,-0.009,0.019,-0.06
IPO13 (UniProt O94829),0.051,-0.101,-0.206,-0.112,0.012,0.138,0.067,0.081,-0.046,-0.175
LPCAT3 (UniProt Q6P1A2),-0.074,-0.105,-0.185,-0.229,0.044,0.024,0.087,0.05,-0.091,0.072
MGST1 (UniProt P10620),-0.025,-0.024,-0.035,0.163,0.031,0.027,-0.065,0.036,-0.086,0.122
LIAS (UniProt O43766),-0.079,0.014,-0.035,-0.016,-0.047,-0.17,-0.093,0.026,0.062,-0.022
KIF3A (UniProt Q9Y496),0.075,0.078,-0.011,-0.014,-0.011,-0.137,-0.076,-0.068,-0.048,-0.051
IGFBP4 (UniProt P22692),-0.019,0.032,-0.011,-0.02,0.022,-0.017,-0.124,0.119,0.044,0.15
IGFBP2 (UniProt P18065),0.026,-0.043,-0.242,-0.037,0.04,0.351,-0.068,0.267,-0.143,0.064
MAP4 (UniProt P27816),0.039,0.002,0.04,0.025,-0.015,-0.013,-0.007,-0.018,0.003,-0.014
MAPKAPK3 (UniProt Q16644),0.147,-0.024,-0.125,-0.052,-0.068,-0.006,-0.012,0.18,-0.141,0.05
KIF3B (UniProt O15066),-0.016,-0.029,-0.091,-0.128,-0.016,-0.179,0.053,-0.086,-0.112,0.215
KCTD10 (UniProt Q9H3F6),0.065,0.226,0.028,0.077,-0.014,-0.001,-0.05,-0.042,-0.088,-0.025
LGALS8 isoform 2 (UniProt O00214),-0.053,-0.096,0.179,0.055,0.091,0.078,0.051,0.147,0.121,-0.129
LMNB2 (UniProt Q03252),0.079,-0.077,0.068,-0.09,-0.006,-0.047,0.015,0.018,-0.101,-0.07
KEAP1 (UniProt Q14145),0.007,-0.027,-0.076,-0.034,0.051,0.156,-0.005,0.122,0.143,-0.055
MAP3K20 (UniProt Q9NYL2),-0.008,0.035,-0.012,-0.03,0.019,0,0.002,0.031,0.026,-0.09
INPP5B (UniProt P32019),0.106,-0.066,-0.003,-0.108,0,0.128,-0.016,0.167,0.118,0.014
